What all share (assay): NCI-60 one-dose screen, 48 h (100 = growth as untreated, 0 = no growth, -100 = all killed)
What all share (details): 10 µM

For assay [1], the system named is RPMI-8226 leukemia.
The subject of assay [2] is OVCAR-8 ovarian.
The subject of assay [3] is SK-OV-3 ovarian.
In assay [4] the test system is IGROV1 ovarian.
The subject of assay [5] is OVCAR-3 ovarian.
The test system of assay [6] is HS 578T breast.
Assay [7] relates to NCI/ADR-RES ovarian.
In assay [8] the test system is T-47D breast.
For assay [9], the system named is OVCAR-5 ovarian.
Assay [10] concerns OVCAR-4 ovarian.

About 83,000 compounds went through this panel and 20% of them were active in at least one assay; those are over-represented in the sample as a whole.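 Method: cells in 96-well plates; compound added at one concentration; 48 h incubation; percent growth measured; values under 10 scored active.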 A number with no mark means an inactive call. The source made the active and inactive calls.

On to `COc1ccc2c(c1)nc(N)c1c3cccnc3cn21`, for which the growth in [1] was 34.3%; in [2], 4.95% (active); in [3] it was 9.24% (active); in [4], 17.8%; in assay [5], 20.4%; in assay [6] it was 43.1%. Besides, the growth was -2.31% (active) in [7] and 62.6% in [8].
With `Cc1nc2ccc(CN(C)c3ccc(C(=O)N[C@@H](CCC(=O)O)C(=O)O)s3)cc2c(=O)[nH]1`, the growth in assay [1] was 56.6%; in [9], 67.6%; in assay [3], 55.3%; in assay [4], 71.8%; in [5], 57.3%; in assay [6] it was 73.2%. For the same compound, the growth in assay [8] was 55.4%.
Consider `CCCC1(CC(=O)O)OCCc2c1[nH]c1ccccc21` (configuration not stated), for which the growth in [1] is 99.9%; in assay [9], 88.6%; in [10], 74%; in assay [3], 217%; in assay [4] it was 114%; in assay [5], 109%. The growth in assay [6] was 101%; in assay [7], 107%; in assay [8], 194%.
On to `NC(=O)SCC(=O)Nc1ccc(S(N)(=O)=O)cc1`, for which the growth was 108% in assay [1]; 104% in [2]; 106% in [10]; 108% in [3]; 112% in assay [4]; 107% in assay [5]. The figures for the growth in [6], in assay [7] and in assay [8] were 99.6%, 105% and 98.2%, respectively.
Take `O=C1ON=[N+](c2ccc(Cc3ccc([N+]4=NOC(=O)C4CN4CCOCC4)cc3)cc2)C1CN1CCOCC1` (configuration not stated): the growth in [1] was 60.5%; in assay [2], 80.9%; in [10], 53.9%; in [3] it was 88%; in [4], 62.3%; in assay [5], 89.1%. Besides, the growth in assay [6] is 64%; in assay [7], 63.4%; in assay [8], 56.1%.
Take `CN1CC[C@@H](c2c(O)cc(O)c3c(=O)cc(-c4ccccc4Cl)oc23)[C@@H](O)C1`: the growth in [1] was -32.3% (active); in assay [9], 16.4%; in assay [10], -26.7% (active); in [4], -37.1% (active); in assay [5] it was 13.6%; in [6] it was 12.9%. Moreover, the growth in assay [7] was 12.2%; in assay [8] it was 4.59% (active).
For the compound `C=C(NC(=O)C(=C)NC(=O)c1csc(C2=NC3c4csc(n4)C4NC(=O)c5csc(n5)C(C(C)(O)C(C)O)NC(=O)C5CSC(=N5)/C(=C/C)NC(=O)C(C(C)O)NC(=O)c5csc(n5)C3(CC2)NC(=O)C(C)NC(=O)C(=C)NC(=O)C(=C)NC(=O)C(C(C)C)NC2C=Cc3c(C(C)O)cc(nc3C2O)C(=O)OC4C)n1)C(N)=O` (configuration not stated), the growth in assay [1] was -37.1% (active); in [9] it was 52.6%; in [10] it was 6.53% (active); in [3], 61.9%; in [4], -18.1% (active); in assay [5] it was 13.4%. Besides, the growth was 22% in assay [6], 77.2% in assay [7] and -6.42% (active) in assay [8].
Take `COC(=O)[C@@H]1[C@H](O)[C@H](C)[C@H](O)[C@@](C)(O)/C=C\C=C(C)C(=O)Nc2c(C)c(OC(C)=O)c3c(c2O)C(=O)C(C)=C2OCOC(=C23)C(C)=C[C@@](C)(O)[C@H](O)[C@@H](C)[C@H]1OC(C)=O`: the growth in assay [1] is -13.2% (active); in [9], 97.7%; in assay [10], 117%; in [3] it was 117%; in assay [4], 88.4%; in assay [5], 112%. Further, the figures for the growth in assay [6], in [7] and in assay [8] were 110%, 114% and 102%, respectively.
On to `COc1ccc(OC)c2c1C(=O)CC2C` (configuration not stated), for which the growth is 106% in assay [1]; 105% in assay [2]; 112% in assay [9]; 100% in [4]; 101% in [5]; 98.2% in assay [6]. For the same compound, the growth in assay [7] is 108%; in [8] it was 98.8%.
In the case of `COc1ccc(Cl)cc1C(=O)Nc1nc2ccc(Cl)cc2s1`, the growth in [1] was 80.5%; in [2] it was 88.9%; in assay [9], 124%; in assay [3] it was 91.9%; in assay [4], 65.9%; in [5], 103%. Moreover, the growth in assay [7] is 102%; in assay [8], 47.2%.
Take `O=C(CNC(=O)OCc1ccccc1)NCC(=O)Oc1ccc([N+](=O)[O-])cc1`: the growth was 112% in assay [1]; 109% in [9]; 99.2% in assay [10]; 100% in assay [3]; 109% in assay [4]; 111% in assay [5]. The growth was 137% in assay [6], 96.2% in assay [7] and 103% in assay [8].
Take `Cc1cccc2c(NCCN(C)C)c3cccc(C(=O)NCCN(C)C)c3nc12`: the growth in [1] is -34.6% (active); in [9], 26.1%; in assay [10] it was -44% (active); in [3], 19.7%; in assay [4] it was -61% (active); in assay [5] it was 13.9%. The growth in assay [6] is 10.2%; in assay [7], -3.11% (active); in [8] it was 29.3%.
Consider `CCOCCOCCOCCOCCOCCOCCOCCOCCOCCO` (tested in a mixture with another compound), for which the growth in [1] was -33.3% (active); in [2] it was 5.89% (active); in assay [10], 21.3%; in assay [3] it was 38.2%; in assay [4] it was 30.2%; in [5] it was -16.8% (active). The results for the growth in assay [6], in assay [7] and in assay [8] were 39.6%, 55.7% and 16.6%, respectively.
In the case of `CC[C@H](C)C(=O)O[C@H]1CCC=C2C=C[C@H](C)C(CCC3C[C@@H](O)CC(=O)O3)[C@H]21` (some centres not stated), the growth in [1] is 96.8%; in [2], 45.2%; in assay [10] it was 98.7%; in assay [3], 70.9%; in [4] it was 42.5%; in [5], 112%. The growth in assay [6] was 59.4%; in assay [7] it was 21.5%; in assay [8], 105%.
Regarding `COc1cccc(C2C3=C(COC3=O)N(CCO)c3cc(OC)ccc32)c1` (configuration not stated), the growth in assay [1] is 20.6%; in [9] it was 27.5%; in assay [10], 59.2%; in assay [3], 21.6%; in assay [4], 24.3%; in assay [5], -50% (active). Further, the growth in assay [6] was 15.5%; in assay [7], -12.5% (active); in assay [8] it was 62.1%.
As for `C=C(Cl)[C@@](Cl)(CBr)CC[C@@H](Br)C(C)(C)Cl`, the growth in assay [1] was -59.4% (active); in assay [9] it was -46.3% (active); in assay [10], -37% (active); in assay [3], 93.5%; in assay [4], 29.6%; in assay [5], -96.2% (active). Further, the growth in assay [7] is -66.6% (active); in [8], -58.9% (active).
As to `CC(C)C[C@H](NC(=O)[C@H](Cc1cccc2ccccc12)NS(=O)(=O)c1cccc2cccnc12)B(O)O`, the growth in assay [1] is -36.7% (active); in [9], -57.6% (active); in [3], 0.299% (active); in assay [4], -64.7% (active); in assay [5], -77.1% (active); in assay [6], -18.8% (active). Further, the growth in assay [7] is 14.6%; in assay [8], -44.6% (active).
Turning to `COc1cc(Cc2cc(-c3ccc(Cl)cc3)n[nH]c2=O)ccc1O`, the growth is 47.9% in [1]; 92.6% in assay [2]; 115% in [9]; 98.6% in [3]; 96.1% in assay [5]; 73.2% in assay [6]. For the same compound, the results for the growth in assay [7] and in assay [8] were 126% and 91%, respectively.
`CCN(CC)CCNC(=O)c1ccc(NC(C)=O)cc1`: the growth in assay [1] is 112%; in assay [2], 106%; in assay [10] it was 108%; in assay [3], 102%; in assay [4], 112%; in assay [5], 121%. The growth was 99.8% in assay [6], 96.9% in [7] and 99.7% in assay [8].
As to `c1ccc([C@H]2CN3CCSC3=N2)cc1`, the growth in assay [1] was 110%; in [9] it was 87.2%; in [5], 111%; in [6] it was 85.7%; in assay [7], 103%; in assay [8] it was 99.6%.
As for `Cc1ccc(NC(=O)CSc2nc3ccccc3c(=O)n2CCc2ccccc2)c(C(=O)O)c1`, the growth in assay [2] is 100%; in assay [9], 111%; in assay [10], 103%; in [3], 93.6%; in [4], 94.1%; in assay [5], 115%. For the same compound, the growth is 106% in assay [6], 118% in assay [7] and 96.2% in assay [8].
For `O=C1OCC2=C1C(c1cccc(Br)c1)c1cc3c(cc1N2CCO)CCC3` (configuration not stated), the growth is 19% in assay [1]; 22.4% in assay [9]; 54.6% in assay [10]; 28.8% in [3]; 20.3% in assay [4]; -62.5% (active) in assay [5]. The values for the growth in assay [6], in assay [7] and in [8] were 6.91% (active), -5.39% (active) and 71.5%, respectively.
On to `COc1ccc(N2C(=O)C3c4[nH]c5ccc(OCc6ccccc6)cc5c4C4CCC(C(C)C)CC4C3C2=O)cc1` (configuration not stated), for which the growth in assay [1] is 86.9%; in [9], 84.4%; in [10], 47.7%; in [3], 116%; in [4], 59.6%; in assay [5] it was 109%. Moreover, the growth in assay [6] was 92.7%; in [7], 109%; in assay [8], 104%.
Take `COc1ccc2c(c1)[n+]([O-])c(C#N)c(NC(=O)c1ccco1)[n+]2[O-]`: the growth in assay [2] is 65.3%; in [9] it was 111%; in assay [10] it was 93.8%; in assay [3], 91.2%; in assay [4] it was 118%; in assay [5], 113%. The values for the growth in assay [6], in assay [7] and in [8] were 92.5%, 111% and 91.5%, respectively.
On to `O=C(CCCCCCC(=O)Nc1cccnc1)NO`, for which the growth in assay [1] is -14.9% (active); in assay [9] it was 60.8%; in assay [10] it was 16.1%; in assay [3] it was 78.9%; in [4] it was 31%; in [5], 25.1%. The growth is 34.6% in assay [6], 2.65% (active) in assay [7] and -28.7% (active) in [8].
Consider `Cc1cc(C)c(NC(=O)c2sc3nc4c(cc3c2N)C(=O)CCC4)c(C)c1`, for which the growth was 31.8% in [1]; 45.6% in assay [2]; 10.4% in assay [3]; 35.4% in assay [4]; 13.2% in [5]; 17.7% in [6]. For the same compound, the growth in assay [7] was -8.04% (active); in assay [8], 40.6%.
With `N#Cc1c(C#N)c(SSc2c(C#N)c(C#N)c(N)n2-c2ccccc2)n(-c2ccccc2)c1N`, the growth is 125% in assay [1]; 91.8% in assay [9]; 76.8% in assay [10]; 115% in [3]; 94.5% in assay [4]; 127% in assay [5]. Besides, the growth in assay [6] is 99.6%; in assay [7], 101%; in assay [8] it was 96.5%.
In the case of `O=C1NC(=O)N(Cc2ccccc2)CC1Br` (configuration not stated), the growth was 61.9% in [2]; 85.3% in [9]; 77.7% in assay [10]; 87% in assay [3]; 56.9% in [4]; 92.9% in assay [5]. Also, the growth in assay [6] was 114%; in assay [7] it was 56.6%; in assay [8] it was 57%.
For the compound `CN(CCc1ccccn1)c1ccccc1`, the growth in assay [2] was 102%; in [9], 94%; in [10], 98.5%; in assay [3], 112%; in [4] it was 103%; in assay [5], 131%. The growth is 107% in assay [6], 105% in [7] and 97.4% in [8].
As to `CC(C)=CCc1ccc(O)c(=O)cc1C(C)C`, the growth in [2] is 12.4%; in assay [9], 52.4%; in [10] it was 31.2%; in [3], 18.5%; in [4] it was 1.88% (active); in [5] it was 43.4%. For the same compound, the growth in assay [6] is 72.7%; in [7], 1.61% (active); in assay [8], 20.4%.

These data come from PubChem BioAssay (NCI).
